Experimental data reported in PubChem BioAssay (EPA / NIEHS).
Results filed as inconclusive are left out. Activity calls are given as the source filed them. How the source made its calls: active means hit-call score of the fitted dose curve at least 0.9, where 1 is the maximum; inconclusive means response in the unintended direction; inactive means score below 0.9.

Target: human Retinoic Acid Receptor beta (RARb), RARB (gene 5915) (UniProt P10826)
Experiment: ATG_RARb_TRANS: Attagene TRANS-FACTORIAL HepG2 Assay for human Retinoic Acid Receptor beta (AID 2283004)
Procedure, shortened: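 Readout is reporter mRNA induction: RNA reverse-transcribed, PCR-amplified, FAM-labelled, HpaI-cut and resolved by capillary electrophoresis. Transiently transfected HepG2 cells carrying exogenous NR–Gal4 chimeras were dosed for 24 h; activity fitted upward relative to DMSO.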

human Retinoic Acid Receptor beta (RARb), RARB (gene 5915), sequence (P10826 whole entry, looked up): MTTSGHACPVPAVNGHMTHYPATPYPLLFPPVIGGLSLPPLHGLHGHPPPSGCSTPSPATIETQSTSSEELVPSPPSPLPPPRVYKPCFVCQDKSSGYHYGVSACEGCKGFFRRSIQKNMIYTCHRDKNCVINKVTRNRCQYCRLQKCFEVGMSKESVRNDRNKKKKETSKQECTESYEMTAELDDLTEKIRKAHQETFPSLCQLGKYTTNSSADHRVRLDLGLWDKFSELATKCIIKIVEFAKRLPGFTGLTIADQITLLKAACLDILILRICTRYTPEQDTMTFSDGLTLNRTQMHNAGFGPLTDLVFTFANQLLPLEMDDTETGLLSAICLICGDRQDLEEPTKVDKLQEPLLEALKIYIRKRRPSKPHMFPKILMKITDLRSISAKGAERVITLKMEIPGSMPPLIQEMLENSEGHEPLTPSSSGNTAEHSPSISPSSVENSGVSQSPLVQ

Row | SMILES | outcome
1 | c1ccc(C[P+](c2ccccc2)(c2ccccc2)c2ccccc2)cc1 | inactive
2 | CC(O)C#CC(C)O (centres undefined) | inactive
3 | C[Si](C)O[Si](C)C | inactive
4 | Nc1cccnc1N | inactive
5 | CCCCOC(=O)C(C)O (centres undefined) | inactive
6 | CN1CN(C)CN(C)C1 | inactive
7 | C=C(C)CCCC | inactive
8 | F[Si-2](F)(F)(F)(F)F | inactive
9 | CSc1ccc(O)cc1C | inactive
10 | CCCCCCCC/C=C\CCCCCCCC(=O)N(C)CC(=O)O | inactive
11 | CC(C)Nc1ccc(NC(C)C)c2c1C(=O)c1ccccc1C2=O | inactive
12 | C#CC(O)CCC (centres undefined) | inactive

Target: Retinoic acid receptor alpha (Homo sapiens) (UniProt P10276)
Experiment: ATG_RARa_TRANS: Attagene TRANS-FACTORIAL HepG2 Assay for human Retinoic Acid Receptor alpha (RARa) (AID 2283005);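 on AC50: potency for increased reporter signal meaning RARa activation over DMSO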
Procedure, shortened: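 HepG2 transiently transfected with multiplex GAL4-UAS reporter units including a human RARa–GAL4 chimera; 24 h compound exposure. Reporter mRNA quantified by RT-PCR, 6-FAM labeling and capillary electrophoresis; gain of signal versus DMSO.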

Retinoic acid receptor alpha (Homo sapiens), sequence (P10276 whole entry, looked up): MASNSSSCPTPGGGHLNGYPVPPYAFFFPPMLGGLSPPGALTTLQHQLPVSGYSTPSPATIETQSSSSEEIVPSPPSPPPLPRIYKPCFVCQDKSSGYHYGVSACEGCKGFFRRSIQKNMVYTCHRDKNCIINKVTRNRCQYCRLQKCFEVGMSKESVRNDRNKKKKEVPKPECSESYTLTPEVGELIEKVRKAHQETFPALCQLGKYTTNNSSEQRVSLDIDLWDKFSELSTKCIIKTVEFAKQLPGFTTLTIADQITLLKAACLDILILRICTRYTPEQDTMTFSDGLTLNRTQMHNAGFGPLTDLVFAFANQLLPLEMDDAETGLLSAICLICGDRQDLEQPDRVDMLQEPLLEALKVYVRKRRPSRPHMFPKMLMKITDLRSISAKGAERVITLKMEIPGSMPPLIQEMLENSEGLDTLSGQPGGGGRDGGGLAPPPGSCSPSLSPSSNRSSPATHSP

Row | SMILES | outcome | AC50
13 | CC(=O)C=O | inactive | –
14 | CCC(=O)OC(C)c1ccccc1 (centres undefined) | inactive | –
15 | c1ccc(C[P+](c2ccccc2)(c2ccccc2)c2ccccc2)cc1 | inactive | –
16 | CC(O)C#CC(C)O (centres undefined) | inactive | –
17 | CC1CCCCC1 | inactive | –
18 | O=C1c2ccccc2C(=O)c2c(Cl)cccc21 | inactive | –
19 | Nc1cccnc1N | – | 70.8 µM (active)
20 | Oc1ccc(C2(c3ccc(O)c(C4CCCCC4)c3)CCCCC2)cc1C1CCCCC1 | inactive | –
21 | CN1CN(C)CN(C)C1 | inactive | –
22 | C=C(C)CCCC | inactive | –
23 | O=C(Cl)c1ccc(Cl)cc1Cl | inactive | –
24 | CCCCCCCC/C=C\CCCCCCCC(=O)N(C)CC(=O)O | inactive | –

Target: Peroxisome proliferator-activated receptor gamma (Homo sapiens) (UniProt P37231)
Experiment: ATG_PPARg_TRANS: Attagene TRANS-FACTORIAL HepG2 Assay for human Peroxisome Proliferator-activated Receptor-gamma (PPARg) (AID 2283007)
Procedure, shortened: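 Liver-derived HepG2 cells expressing an exogenous NR-Gal4 chimera alongside GAL4-UAS reporter genes; 24 h exposure. Fluorescence of reporter RT-PCR products, separated by capillary electrophoresis, gives mRNA induction relative to DMSO.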

Peroxisome proliferator-activated receptor gamma (Homo sapiens), sequence (P37231 whole entry, looked up): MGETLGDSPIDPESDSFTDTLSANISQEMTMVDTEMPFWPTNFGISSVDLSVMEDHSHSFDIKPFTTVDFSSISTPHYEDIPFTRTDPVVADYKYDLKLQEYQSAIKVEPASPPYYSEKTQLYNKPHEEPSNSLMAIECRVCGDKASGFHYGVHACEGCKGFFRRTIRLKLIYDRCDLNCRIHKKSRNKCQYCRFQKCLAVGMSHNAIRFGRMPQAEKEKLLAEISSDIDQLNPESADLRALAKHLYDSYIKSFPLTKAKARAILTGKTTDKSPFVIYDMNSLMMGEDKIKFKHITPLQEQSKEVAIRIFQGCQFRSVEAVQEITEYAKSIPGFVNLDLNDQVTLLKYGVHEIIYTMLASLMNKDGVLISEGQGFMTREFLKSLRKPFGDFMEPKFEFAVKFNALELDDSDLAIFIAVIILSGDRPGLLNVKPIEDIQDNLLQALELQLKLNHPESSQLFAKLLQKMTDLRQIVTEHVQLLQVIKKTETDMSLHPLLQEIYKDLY

Row | SMILES | AC50 | outcome
25 | CCC(Cc1c(I)cc(I)c(N)c1I)C(=O)O (centres undefined) | 29.5 µM (active) | –
26 | CCC(=O)OC(C)c1ccccc1 (centres undefined) | – | inactive
27 | CCCCCC/C=C/CCCCCCCC(=O)O | – | inactive
28 | c1ccc(C[P+](c2ccccc2)(c2ccccc2)c2ccccc2)cc1 | – | inactive
29 | Cc1ccc2c(c1)OCC(=O)CO2 | – | inactive
30 | CC(O)C#CC(C)O (centres undefined) | 41.1 µM (active) | –
31 | CC1CCCCC1 | – | inactive
32 | O=C1c2ccccc2C(=O)c2c(Cl)cccc21 | – | inactive
33 | COC(=O)c1ccc(C=O)cc1 | – | inactive
34 | COCCC(=O)OC | – | inactive
35 | CCCCCCCCn1sc(Cl)c(Cl)c1=O | 11.1 µM (active) | –
36 | Nc1cccnc1N | – | inactive
37 | CC(C)OC=O | – | inactive
38 | Oc1ccc(C2(c3ccc(O)c(C4CCCCC4)c3)CCCCC2)cc1C1CCCCC1 | 2.92 µM (active) | –
39 | CCCCOC(=O)C(C)O (centres undefined) | – | inactive
40 | CN1CN(C)CN(C)C1 | – | inactive
41 | CSc1ccc(O)cc1C | – | inactive
42 | O=C(Cl)c1ccc(Cl)cc1Cl | – | inactive
43 | CCCCCCCCCCCC(=O)Cl | 72.9 µM (active) | –
44 | CCCCCCCC/C=C\CCCCCCCC(=O)OCC(O)CO (centres undefined) | 27.3 µM (active) | –
45 | CCCCCCCC/C=C\CCCCCCCC(=O)N(C)CC(=O)O | 5.36 µM (active) | –
46 | CC(C)OC(=O)COc1ccc(Cl)cc1Cl | – | inactive
47 | CCc1cccc(C)c1N(C(=O)C(=O)O)C(C)COC (centres undefined) | – | inactive
48 | CCC(C)CO (centres undefined) | – | inactive
49 | CC(C)Nc1ccc(NC(C)C)c2c1C(=O)c1ccccc1C2=O | – | inactive
50 | CC(C)CC=C(C=O)c1ccccc1 | 39.5 µM (active) | –
51 | C#CC(O)CCC (centres undefined) | – | inactive

Target: Nuclear receptor subfamily 1 group I member 2 (Homo sapiens) (UniProt O75469)
Experiment: ATG_PXR_TRANS: Attagene TRANS-FACTORIAL HepG2 Assay for human Pregnane X Receptor (PXR) (AID 2283008)
Procedure, shortened: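 Fluorescence intensity of FAM-labelled, HpaI-digested reporter amplicons, separated by capillary electrophoresis, quantifies induction. HepG2 cells with PXR-Gal4 trans-reporter system were exposed 24 h; DMSO defines baseline.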

Nuclear receptor subfamily 1 group I member 2 (Homo sapiens), sequence (O75469 whole entry, looked up): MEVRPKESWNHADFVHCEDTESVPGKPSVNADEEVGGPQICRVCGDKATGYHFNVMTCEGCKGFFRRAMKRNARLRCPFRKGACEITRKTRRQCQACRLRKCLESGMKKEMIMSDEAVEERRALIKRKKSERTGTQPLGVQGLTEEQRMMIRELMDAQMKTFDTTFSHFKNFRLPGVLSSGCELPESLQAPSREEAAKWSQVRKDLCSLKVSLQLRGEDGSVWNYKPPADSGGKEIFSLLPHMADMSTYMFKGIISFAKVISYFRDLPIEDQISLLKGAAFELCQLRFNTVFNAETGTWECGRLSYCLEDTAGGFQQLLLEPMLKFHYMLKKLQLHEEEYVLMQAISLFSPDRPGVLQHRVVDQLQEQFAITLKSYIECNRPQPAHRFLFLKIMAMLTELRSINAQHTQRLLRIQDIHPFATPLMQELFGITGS

Row | SMILES | outcome | AC50
52 | CC(=O)C=O | inactive | –
53 | CCC(Cc1c(I)cc(I)c(N)c1I)C(=O)O (centres undefined) | inactive | –
54 | c1ccc(C[P+](c2ccccc2)(c2ccccc2)c2ccccc2)cc1 | inactive | –
55 | Cc1ccc2c(c1)OCC(=O)CO2 | inactive | –
56 | CC(O)C#CC(C)O (centres undefined) | inactive | –
57 | CC1CCCCC1 | inactive | –
58 | O=C1c2ccccc2C(=O)c2c(Cl)cccc21 | – | 2.73 µM (active)
59 | COCCC(=O)OC | inactive | –
60 | CCOC(=O)CCC(C)=O | inactive | –
61 | CCCCCCCCn1sc(Cl)c(Cl)c1=O | inactive | –
62 | CC(C)OC=O | inactive | –
63 | Oc1ccc(C2(c3ccc(O)c(C4CCCCC4)c3)CCCCC2)cc1C1CCCCC1 | – | 0.977 µM (active)
64 | C=C(C)CCCC | inactive | –
65 | F[Si-2](F)(F)(F)(F)F | inactive | –
66 | CC(=O)c1ccccc1N | inactive | –
67 | CSc1ccc(O)cc1C | inactive | –
68 | CCCCCCCCCCCC(=O)Cl | inactive | –
69 | CCCCCCCC/C=C\CCCCCCCC(=O)OCC(O)CO (centres undefined) | inactive | –
70 | Cc1cc(=O)[nH]c(C(C)C)n1 | inactive | –
71 | CCCCCCCC/C=C\CCCCCCCC(=O)N(C)CC(=O)O | inactive | –
72 | CSc1ccc(Cl)cc1 | inactive | –
73 | CC(C)OC(=O)COc1ccc(Cl)cc1Cl | inactive | –
74 | CCc1cccc(C)c1N(C(=O)C(=O)O)C(C)COC (centres undefined) | inactive | –
75 | CCC(C)CO (centres undefined) | inactive | –
76 | CC(C)Nc1ccc(NC(C)C)c2c1C(=O)c1ccccc1C2=O | – | 0.16 µM (active)
77 | CC(C)CC=C(C=O)c1ccccc1 | – | 0.891 µM (active)
78 | C#CC(O)CCC (centres undefined) | inactive | –

Target: human Retinoic Acid Receptor gamma (RARg), RARG (gene 5916) (UniProt P13631)
Experiment: ATG_RARg_TRANS: Attagene TRANS-FACTORIAL HepG2 Assay for human Retinoic Acid Receptor gamma (RARg) (AID 2283009)
Procedure, shortened: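 Transient transfection of HepG2 with multi-reporter constructs, then 24 h chemical treatment. Total RNA isolated, reverse-transcribed, PCR-amplified, fluorescently labelled and resolved by capillary electrophoresis; activity scored as mRNA induction versus DMSO.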

human Retinoic Acid Receptor gamma (RARg), RARG (gene 5916), sequence (P13631 whole entry, looked up): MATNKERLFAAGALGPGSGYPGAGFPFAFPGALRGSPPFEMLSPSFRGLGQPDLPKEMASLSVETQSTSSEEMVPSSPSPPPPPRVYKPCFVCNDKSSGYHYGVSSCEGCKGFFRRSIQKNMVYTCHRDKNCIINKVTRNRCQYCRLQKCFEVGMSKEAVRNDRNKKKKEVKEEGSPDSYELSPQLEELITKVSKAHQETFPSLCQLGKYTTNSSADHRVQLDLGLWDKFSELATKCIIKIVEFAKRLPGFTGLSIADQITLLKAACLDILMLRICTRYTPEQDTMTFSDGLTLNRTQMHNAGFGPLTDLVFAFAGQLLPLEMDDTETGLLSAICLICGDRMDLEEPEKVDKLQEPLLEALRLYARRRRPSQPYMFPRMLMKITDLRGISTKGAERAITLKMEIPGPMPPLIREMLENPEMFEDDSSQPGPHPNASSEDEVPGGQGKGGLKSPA

Row | SMILES | outcome
79 | CCC(=O)OC(C)c1ccccc1 (centres undefined) | inactive
80 | CCCCCC/C=C/CCCCCCCC(=O)O | inactive
81 | c1ccc(C[P+](c2ccccc2)(c2ccccc2)c2ccccc2)cc1 | inactive
82 | CC(O)C#CC(C)O (centres undefined) | inactive
83 | CC1CCCCC1 | inactive
84 | O=C1c2ccccc2C(=O)c2c(Cl)cccc21 | inactive
85 | C[Si](C)O[Si](C)C | inactive
86 | Nc1cccnc1N | inactive
87 | Oc1ccc(C2(c3ccc(O)c(C4CCCCC4)c3)CCCCC2)cc1C1CCCCC1 | inactive
88 | CC1=CCC2C(=O)OC(=O)C2C1 (centres undefined) | inactive
89 | CCCCOC(=O)C(C)O (centres undefined) | inactive
90 | CN1CN(C)CN(C)C1 | inactive
91 | C=C(C)CCCC | inactive
92 | CSc1ccc(O)cc1C | inactive
93 | O=C(Cl)c1ccc(Cl)cc1Cl | inactive
94 | CCCCCCCCCCCC(=O)Cl | inactive
95 | Cc1cc(=O)[nH]c(C(C)C)n1 | inactive
96 | CCCCCCCC/C=C\CCCCCCCC(=O)N(C)CC(=O)O | inactive
97 | CC(C)OC(=O)COc1ccc(Cl)cc1Cl | inactive
98 | CCC(C)CO (centres undefined) | inactive
99 | CC(C)Nc1ccc(NC(C)C)c2c1C(=O)c1ccccc1C2=O | inactive
